# Values quoted from earlier work as cited in PubChem BioAssay AID977611.
# Among all 3,900 compounds or so, about 3,900 (100%) were called active. No cut-off is given here; in the data, nearly all actives have Kd up to about 4200 µM. So high a share suggests a set chosen from earlier hits. The list shows a part of the results. Where a SMILES comes first, the peptide text is derived from it. Non-standard residues stand in square brackets, D forms with d. Square brackets hold non-standard residues; d marks the D form. Residues, ends and D or L forms follow the SMILES beside them. Peptide text beside a SMILES is read from it. [ ]: non-standard residue; d: D form. * marks the point of attachment. Thr(P(OH)3+) = C[C@@H](O[P+](O)(O)O)[C@H](N)C(=O)O; Lys(Me3) = C[N+](C)(C)CCCC[C@H](N)C(=O)O; Orn(CH(NH2)2) = NC(N)NCCC[C@H](N)C(=O)O; Benzoyl(4-Br) = O=C(c1ccc(Br)cc1)*; Lys(Me2) = CN(C)CCCC[C@H](N)C(=O)O; Benzoyl(4-F) = O=C(c1ccc(F)cc1)*
# Assay: PubChem AID 977611
# Conditions: PDB protein-ligand complexes, literature Kd
molecule,measurement,setting,value
NS(=O)(=O)c1ccc(CNc2ncnc(NCc3ccccc3)c2[N+](=O)[O-])cc1,Kd,"protein: human carbonic anhydrase II, PDB entry 3mhm",0.1 µM (active)
CC(C)[C@H](NC(=O)[C@H](CCCCN(C)C)NC(=O)[C@H](CO)NC(=O)[C@H](CCCN=C(N)N)NC(=O)[C@H](C)NC(=O)[C@@H](NC(=O)[C@@H](N)CCCN=C(N)N)[C@@H](C)O)C(=O)O (H-RTARS[Lys(Me2)]V-OH),Kd,"protein: Chromodomain-helicase-DNA-binding protein 1 CHD1, PDB entry 4o42",22 µM (active)
CC(C)[C@H](NC(=O)[C@H](CCCC[N+](C)(C)C)NC(=O)[C@H](CO)NC(=O)[C@H](CCCN=C(N)N)NC(=O)[C@H](C)NC(=O)[C@H](C)NC(=O)[C@@H](N)CCCN=C(N)N)C(=O)O (tested in a mixture with another compound) (H-RAARS[Lys(Me3)]V-OH),Kd,"protein: Chromodomain-helicase-DNA-binding protein 1 CHD1, PDB entry 4nw2",29 µM (active)
CC[C@H](C)[C@H](NC(=O)[C@@H](N)CC(N)=O)C(=O)N[C@H](C(=O)N[C@@H](CCC(N)=O)C(=O)N1CCC[C@H]1C(=O)N[C@H](C(=O)N[C@@H](CCC(N)=O)C(=O)N[C@@H](CCC(N)=O)C(=O)N[C@@H](CO)C(=O)N[C@H](C(=O)O)[C@@H](C)O)[C@@H](C)O[P+](O)(O)O)[C@@H](C)O[P+](O)(O)O (H-NI[Thr(P(OH)3+)]QP[Thr(P(OH)3+)]QQST-OH),Kd,"protein: the yeast Dun1 FHA domain, PDB entry 2jql",0.3 µM (active)
CC[C@H](C)[C@H](NC(=O)[C@@H](N)CC(N)=O)C(=O)N[C@H](C(=O)N[C@@H](CCC(N)=O)C(=O)N1CCC[C@H]1C(=O)N[C@H](C(=O)N[C@@H](CCC(N)=O)C(=O)N[C@@H](CCC(N)=O)C(=O)N[C@@H](CO)C(=O)N[C@H](C(=O)O)[C@@H](C)O)[C@@H](C)O)[C@@H](C)O[P+](O)(O)O (H-NI[Thr(P(OH)3+)]QPTQQST-OH),Kd,"protein: Rad53 FHA1 domain, PDB entry 2jqi",10 µM (active)
Cn1c[n+]([C@@H]2O[C@H](CO[P+](O)(O)O[P+](O)(O)O[P+](O)(O)O)[C@@H](O)[C@H]2O)c2c1C(=O)NC(N)N2 (some centres undefined),Kd,"protein: rRNA N-glycosidase, PDB entry 4emr",0.0321 µM (active)
Cn1c[n+]([C@@H]2O[C@H](CO[P+](O)(O)O[P+](O)(O)O)[C@@H](O)[C@H]2O)c2c1C(=O)NC(N)N2 (some centres undefined),Kd,"protein: rRNA N-glycosidase, PDB entry 4emf",0.0839 µM (active)
C[C@H]1COCCN1C[C@H]1CN(S(=O)(=O)c2cccs2)CCN1c1ccc([C@@](C)(O)C(F)(F)F)cc1,Kd,"protein: Glucokinase regulatory protein, PDB entry 4ly9",0.007 µM (active)
COC(=O)c1cc(Nc2ncnc3[nH]ccc23)ccc1Br,Kd,"protein: TAU-TUBULIN KINASE 1, PDB entry 4btm",4.1 µM (active)
CC[C@H](C)[C@H](NC(=O)[C@H](CC(C)C)NC(=O)[C@H](CCCNC(N)N)NC(=O)[C@@H](N)CC(N)=O)C(=O)N[C@@H](CC(C)C)C(=O)O (H-N[Orn(CH(NH2)2)]LIL-OH),Kd,"protein: Chaperone protein DnaK, PDB entry 4ezy",2.26 µM (active)
CC[C@H](C)[C@H](NC(=O)[C@H](C)NC(=O)[C@H](CCC(=O)O)NC(=O)[C@H](CCCNC(N)N)NC(=O)[C@H](CC(C)C)NC(=O)[C@H](Cc1ccc(O)cc1)NC(=O)[C@H](CCCNC(N)N)NC(=O)[C@H](CC(=O)O)NC(=O)[C@H](CC(=O)O)NC(=O)[C@@H](N)CC(=O)O)C(=O)N[C@@H](CCC(N)=O)C(=O)N[C@@H](CCC(=O)O)C(=O)N[C@@H](Cc1ccc(O)cc1)C(=O)N[C@@H](CC(=O)O)C(=O)N[C@@H](CC(N)=O)C(=O)N[C@H](C(=O)N[C@@H](C)C(=O)N[C@@H](CCCCN)C(=O)O)[C@@H](C)CC (H-DDD[Orn(CH(NH2)2)]YL[Orn(CH(NH2)2)]EAIQEYDNIAK-OH),Kd,"protein: N terminal domain of Harmonin, PDB entry 2kbr",25.4 µM (active)
CC[C@H](C)[C@H](NC(=O)[C@@H](N)CCCNC(N)N)C(=O)N[C@@H](CCC(N)=O)C(=O)N[C@@H](CCCNC(N)N)C(=O)N[C@@H](CC(N)=O)C(=O)N[C@@H](CCCCN)C(=O)N[C@@H](C)C(=O)N[C@@H](C)C(=O)N[C@@H](C)C(=O)N[C@@H](CC(C)C)C(=O)N[C@@H](CC(C)C)C(=O)N[C@@H](CCCNC(N)N)C(=O)N[C@@H](CC(C)C)C(=O)N[C@@H](C)C(=O)N[C@@H](C)C(=O)N[C@@H](CCCNC(N)N)C(=O)O (H-[Orn(CH(NH2)2)]IQ[Orn(CH(NH2)2)]NKAAALL[Orn(CH(NH2)2)]LAA[Orn(CH(NH2)2)]-OH),Kd,"protein: RPA32(C-terminal domain of Replication protein A,172-270), PDB entry 1dpu",1 µM (active)
CC[C@H](C)[C@H](NC(=O)[C@H](CC(N)=O)NC(=O)[C@H](CCSC)NC(=O)[C@@H](N)CCCNC(N)N)C(=O)N[C@@H](CCC(N)=O)C(=O)N[C@@H](CCSC)C(=O)N[C@@H](CC(C)C)C(=O)N[C@@H](CC(C)C)C(=O)N[C@@H](CCC(=O)O)C(=O)N[C@@H](C)C(=O)N[C@@H](C)C(=O)N[C@@H](CC(=O)O)C(=O)N[C@@H](Cc1ccc(O)cc1)C(=O)N[C@@H](CC(C)C)C(=O)N[C@@H](CCC(=O)O)C(=O)N[C@@H](CCCNC(N)N)C(=O)O (H-[Orn(CH(NH2)2)]MNIQMLLEAADYLE[Orn(CH(NH2)2)]-OH),Kd,"protein: mammalian Sin3A PAH2 domain, PDB entry 1g1e",0.029 µM (active)
same,Kd,"protein: mammalian mSin3A (mSin3A) PAH2 domain, PDB entry 1s5q",5.2 µM (active)
H-EDMYRAADEIAKE-OH,Kd,"protein: E3 ubiquitin-protein ligase RNF31 HOIP 5-180, PDB entry 4oyk",0.18 µM (active)
CO/N=C(\C(=O)N[C@@H]1C(=O)N2C(C(=O)O)=C(COC(C)=O)CS[C@H]12)c1csc(N)n1,Kd,"protein: PA4794, PDB entry 4kot",3.5 µM (active)
CO/N=C(\C(=O)N[C@@H]1C(=O)N2C(C(=O)O)=C(COC(N)=O)CS[C@H]12)c1ccco1,Kd,"protein: PA4794, PDB entry 4kov",177 µM (active)
Cc1oc2ccc(NS(=O)(=O)c3ccc(Cl)cc3)cc2c1C(=O)O,Kd,"protein: Non-structural protein 5, PDB entry 3vws",225 µM (active)
CC[C@H](C)[C@H](NC(=O)[C@H](CCCCNC(=O)c1ccc(Br)cc1)NC(=O)[C@H](CO)NC(=O)[C@@H](NC(=O)[C@@H]1CCCN1C(=O)[C@@H](N)Cc1c[nH]c2ccccc12)[C@@H](C)O)C(=O)O (H-WPTSK(Benzoyl(4-Br))I-OH),Kd,"protein: Golgi-associated PDZ and coiled-coil motif-containing protein CAL PDZ (CALP) domain, PDB entry 4nmv",11.1 µM (active)
CC[C@H](C)[C@H](NC(=O)[C@H](CCCCNC(=O)c1ccc(F)cc1)NC(=O)[C@H](CO)NC(=O)[C@@H](NC(=O)[C@@H]1CCCN1C(=O)[C@@H](N)Cc1c[nH]c2ccccc12)[C@@H](C)O)C(=O)O (H-WPTSK(Benzoyl(4-F))I-OH),Kd,"protein: Golgi-associated PDZ and coiled-coil motif-containing protein CAL PDZ (CALP) domain, PDB entry 4nms",11.4 µM (active)
H-WPK(Ac)SII-OH,Kd,"protein: Golgi-associated PDZ and coiled-coil motif-containing protein CAL PDZ (CALP) domain, PDB entry 4nmp",91.9 µM (active)
CN1CC/C=C/CCCCCC(=O)Cc2c(Cl)c(O)cc(O)c2C1=O,Kd,"protein: Hsp90 N-terminal domain, PDB entry 4ce2",144 µM (active)
CN1CC/C=C/CCCCCCC(=O)Cc2c(Cl)c(O)cc(O)c2C1=O,Kd,"protein: Hsp90 N-terminal domain, PDB entry 4ce1",41.8 µM (active)
CN1CCC/C=C\CCCC(=O)Cc2c(Cl)c(O)cc(O)c2C1=O,Kd,"protein: Hsp90 N-terminal domain, PDB entry 4ce3",110 µM (active)
